Compounds with a hit are over-represented: about 1.6% of the library has one in this group of screens.
dFosB act-1: activators of delta FosB homodimer, primary screen, biochemical, fluorescence polarization, TAMRA-CDK5 oligo, single point; Protein FosB (Mus musculus), P13346; purified delta FosB; percent of positive-control signal above neutral wells; activation, % at 25 µM; 0.99% of 340,000 active; AID 493131, 2011;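 active = mean activation above about 17%, with every replicate also reaching it, limit read from the data, passing the limit was not always enough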
Target sequence (P13346 whole entry, looked up): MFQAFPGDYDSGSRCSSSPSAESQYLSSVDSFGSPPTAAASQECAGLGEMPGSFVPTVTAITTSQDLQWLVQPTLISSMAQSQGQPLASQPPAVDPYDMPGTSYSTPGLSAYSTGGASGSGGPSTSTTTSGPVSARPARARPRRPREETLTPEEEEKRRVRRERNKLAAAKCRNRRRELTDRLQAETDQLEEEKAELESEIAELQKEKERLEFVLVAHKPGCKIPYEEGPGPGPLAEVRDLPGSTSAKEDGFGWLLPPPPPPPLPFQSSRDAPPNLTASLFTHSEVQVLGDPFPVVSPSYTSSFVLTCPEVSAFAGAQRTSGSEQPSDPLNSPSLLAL
Bfl-1 A1 inh: caspase 3/7 activation in MEF A1-2A-BIM cells, primary screen, A1 inhibitor project, cell-based, luminescence, HTS. Caspase-Glo 3/7 luminescence, 3 h; percent of clofoctol response, vehicle zero. caspase activation, % (no concentration beside the values). 0.066% of 330,000 active. AID 2462, 2010;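 active = over half of replicate activation scores above 10%, or exactly half above 10 with the replicate mean above 10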
B2AR ag: beta2AR agonists driving receptor internalization, primary screen, cell-based, FAP fluorogen, flow cytometry. Am2.2-beta2AR cells. response, % (concentration not given with the values). Beta-2 adrenergic receptor (Homo sapiens), P07550. 0.43% of 340,000 active;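 active = response above a set limit, near 3 SD of response in nonfluorescent compounds, cut at about 42% in these data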
Dyrk1A ADPGlo: rat Dyrk1A kinase inhibitors, primary screen, biochemical, single point, plate reader; Dual specificity tyrosine-phosphorylation-regulated kinase 1A (Rattus norvegicus), Q63470; ADP-Glo luminescence, NFATc1 peptide; inhibition, % at 12.5 µM; 0.43% of 310,000 active; AID 504441, 2011; in the data active = inhibition above about 50%;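 note: plate controls were vehicle with enzyme for no effect and no enzyme for full effect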
dFosB act-2: activators of mouse delta FosB DNA binding, confirmation, biochemical, fluorescence polarization, TAMRA-CDK5 oligo, cherry-picked samples | shares compounds with dFosB act-1 | purified delta FosB; normalised: neutral wells 0, positive control 100 | activation, % at 24.9 µM | 2,400 tested, under 10 active | AID 588690, 2011;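 active = highest replicate activation at or above 34% and every replicate reaching that threshold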;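 note: higher polarization means more probe DNA bound by delta FosB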
Starred values were filed as active, the others as inactive; ? = inconclusive; . = no result given.

SMILES | dFosB act-1 | Bfl-1 A1 inh | B2AR ag | Dyrk1A ADPGlo | dFosB act-2
COc1cc(C)ccc1OCc1cc(C(=O)N2CCN(C3CCCCC3)CC2)no1 | -2.0 | . | 2.5 | 6.8 | .
COc1ccc(NC(=O)Nc2ccccc2F)cc1Cl | 22.1* | -6.2 | -5.7 | -2.4 | 2.3
CC1CCCCC12NC(=O)N(CC(=O)OCC(=O)c1ccc(OC(F)F)cc1OC(F)F)C2=O (stereo not drawn) | -2.6 | -0.7 | -0.3 | -2.6 | .
Cc1cc(C)c2nc(/N=C(\N)NC(=O)Nc3ccccc3)nc(C)c2c1 | 51.9* | 0.0 | -2.1 | 4.6 | 1.5
COc1ccc(/C=N/n2c(-c3ccccc3)n[nH]c2=S)cc1 | -7.7 | 0.9 | 0.6 | -2.5 | .
Cc1ccc(/C=N\NC(=O)Cc2noc3ccccc23)cc1 | 22.4* | -0.7 | -5.7 | -3.9 | ?
CCOc1cc(/C=N/Nc2nc3ccccc3[nH]2)cc(Br)c1OCC(=O)N(C)C | 22.2* | 0.3 | 10.2 | 2.7 | 1.8
Cc1ccc(C(=O)OCC(=O)Nc2cccc(Cl)c2C)c(O)c1 | 20.1* | 0.0 | -3.0 | 0.3 | 0.2
CCOc1ccc(-c2c(C(=O)N/N=C/c3ccc(Cl)cc3)nnn2-c2nonc2N)cc1 | 44.9* | -0.5 | -4.2 | . | 5.4
CNC(=O)c1c[nH]c2ccc(S(=O)(=O)Nc3cccc(SC)c3)cc2c1=O | 19.4* | 0.2 | 1.9 | -0.6 | 2.4
C/C(=C\C=C(C#N)C#N)c1cc(C#N)c(N)o1 | 83.7* | . | 3.9 | -0.6 | ?
NC(=O)c1c(NC(=O)Cn2nc(C(=O)O)c3ccccc3c2=O)sc2c1CCC2 | 33.4* | -0.4 | 29.6 | -2.6 | 2.4
CCc1cc2ccc(C)cc2nc1SCC(=O)Nc1c[nH]c(=O)[nH]c1=O | 21.6* | 0.2 | -1.0 | -2.8 | 6.1
CCn1c(O)c(/C=C2\C=NN=C2c2ccccc2)sc1=S | 7.1 | 0.6 | 3.2 | . | .
O=C(Cn1c2ccc(F)cc2c2nc3n(c(=O)c21)CCS3)Nc1ccccc1C(F)(F)F | 50.3* | -0.6 | -11.6 | -8.8 | -5.1
Cc1ccc(S(=O)(=O)NCC(=O)OCC(=O)NCc2cccs2)cc1 | -6.3 | 0.4 | 6.4 | 0.1 | .
CNC(=O)c1cnc(-c2ccccc2)nc1-c1ccccc1 | 0.9 | 1.0 | -5.8 | -1.6 | .
O=C(CO/N=C/c1c(Cl)cccc1Cl)NNC(=O)c1cccc(Cl)c1 | 43.1* | -0.1 | -8.5 | 1.2 | -0.4
CC(C)C[C@H]1CN([C@@H](CC(C)C)CN2CCC[C@@H]2CN2C(=O)C(=O)NC[C@@H]2Cc2ccccc2)C(=O)C(=O)N1CC1CCCCC1 | -18.9 | . | 4.8 | . | .
O=C(CCCN1C(=O)/C(=C\c2cccs2)SC1=S)Nc1ccc(O)cc1 | -0.4 | 0.0 | 1.3 | -3.2 | .
COc1ccc(NC(=O)CN(c2ccc(OC)cc2)S(=O)(=O)c2ccc(OC)c(OC)c2)cc1 | 52.1* | -0.2 | -0.3 | 9.3 | 5.6
Cc1cccc(Nc2nc(N)c([N+](=O)[O-])c(N3CC(C)CC(C)C3)n2)c1 (stereo not drawn) | -2.0 | 0.6 | 4.2 | 7.1 | .
O=C(CSc1nc(O)c(C2CCCCC2)c(=O)[nH]1)Nc1ccc(F)cc1 | -2.9 | 0.1 | -2.3 | -3.9 | .
O=C(Cc1cccc(NC(=O)C2CCN(S(=O)(=O)c3cccc([N+](=O)[O-])c3)CC2)c1)Nc1cccc(C(=O)N2CCOCC2)c1 | 8.4 | . | 3.2 | 2.1 | .
Cc1ccc2c(C)c(C(=O)Nc3ccc(S(N)(=O)=O)cc3)oc2c1C | 48.3* | -1.3 | 0.7 | 7.4 | 4.9
SMILES | dFosB act-1 | Bfl-1 A1 inh | B2AR ag | Dyrk1A ADPGlo | dFosB act-2
CC1(C)SC2c3ccccc3C(=O)N2C1C(=O)O (stereo not drawn) | -0.2 | . | 0.1 | -6.1 | .
CNc1c(NS(=O)(=O)c2ccc3c(c2)CCCC3)c(=O)oc2ccccc12 | 36.5* | 0.8 | 10.6 | -5.6 | -3.4
COCCCNC(=O)Cn1nnc(-c2ccc(NC(=O)c3ccc(F)cc3)cc2)n1 | 35.5* | 0.2 | -3.2 | 5.3 | 8.5
CC(Nc1nc(N2CCNCC2)nc2ccccc12)c1ccccc1 (stereo not drawn) | 47.9* | -0.8 | -0.2 | -3.4 | 4.8
COc1cccc2sc(N(CCCN(C)C)C(=O)c3ccc(S(=O)(=O)N4CCc5ccccc5C4)cc3)nc12 | 30.1* | -0.9 | 55.8* | -1.2 | 1.3
O=C(NC1(Cc2ccccc2)CCN(Cc2ccc(-c3ccccc3)cc2)C1=O)c1ccccc1 (stereo not drawn) | 9.5 | 0.6 | 13.3 | -4.2 | .
CC(=O)c1ccc(OC(C)C(=O)OCC(=O)NCCc2ccccc2)cc1 (stereo not drawn) | 2.3 | -0.8 | -2.5 | -0.8 | .
C[C@@H](CC#N)CN1CC[C@H](C(C)(C)C)CCC1=O | 5.4 | -0.2 | 3.1 | 4.1 | .
CN1CCN(S(=O)(=O)c2cccc3nsnc23)CC1 | 5.9 | 0.1 | 1.6 | -4.2 | .
Cc1ncc(/C=C2\C(=O)Nc3ccccc32)[nH]1 | . | -1.1 | 0.3 | . | .
CC(=O)c1ccc(NC(=O)c2cccc(N3C(=O)c4ccccc4C3=O)c2)cc1 | 78.1* | -0.4 | 81.2* | 12.8 | 1.0
Cc1ccccc1Cn1c(=O)n(-c2ccccc2)c(=O)c2ccc(C(=O)NCc3ccco3)cc21 | 45.4* | 0.2 | -2.9 | -6.6 | 1.0
CC1CC(C)CN(C(=O)Cn2c(SCC(=O)N3CCc4ccccc4C3)nc3ccccc32)C1 (stereo not drawn) | 23.8* | 0.4 | . | -2.5 | 6.0
CCNC(=O)NC(=O)CSc1ccc(S(=O)(=O)N2CCCCC2)cn1 | -7.1 | -0.3 | -5.3 | -0.2 | .
c1ccc(CCn2cccc2)nc1 | -3.9 | . | -1.0 | -4.0 | .
O=C(Nc1nc(-c2ccccc2)cs1)c1ccco1 | 0.1 | -0.4 | -7.1 | 11.6 | .
Cc1sc2nc(CSCC(=O)Nc3ccc(Cl)cc3F)[nH]c(=O)c2c1C | -14.0 | . | -3.8 | -1.9 | .
COc1cc(S(=O)(=O)Nc2ccc(C)cc2)ccc1N=Cc1c(C)[nH]n(-c2ccc(C)cc2)c1=O | 0.5 | -0.7 | 1.9 | 0.1 | .
Cc1ccccc1NC(=O)Cn1nnc2c(cnn2-c2ccc(F)cc2)c1=O | 18.0* | 0.1 | 5.9 | . | 4.4
CNc1c(NS(=O)(=O)c2ccc(C(C)(C)C)cc2)c(=O)oc2ccccc12 | 60.1* | 1.4 | 5.1 | 1.2 | 0.6
O=C(NCCNC(=O)c1cc(OCC(F)(F)F)ccc1OCC(F)(F)F)Nc1ccc(OC(F)(F)F)cc1 | 38.1* | -0.3 | -1.2 | 3.3 | -4.1
NC(=O)c1nc[nH]c1C(=O)Nc1cccc(NC(=O)c2cccc(C(F)(F)F)c2)c1 | 27.4* | 2.0 | 4.1 | 1.1 | 6.5
Cc1cc(C)c2nc(C)cc(Nc3ccc(C(=O)N4CCOCC4)cc3)c2c1 | 1.0 | 0.4 | 7.0 | -4.4 | .
CCOc1ccc(NC(=O)c2nnn(CC(=O)Nc3ccccc3OC)c2N)cc1 | 4.2 | -0.5 | 2.0 | 18.2 | .
